Drawing on PubChem BioAssay (NCI), this text covers growth for 13 compounds.

About 83,000 compounds went through this panel and 20% of them were active in at least one assay; those are over-represented in the sample as a whole.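 The endpoint reported here, percent growth, reads 100 for growth as untreated, 0 for no net growth and -100 for all cells dead.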 Values without a mark were called inactive. Active and inactive are the calls of the source. Rule for the calls: active = growth percent below 10; inactive = the rest.

What all share (experiment): NCI-60 one-dose screen, 48 h (100 = growth as untreated, 0 = no growth, -100 = all killed)
Details in all cases: 10 µM unless noted

The test system of test [1] is SK-MEL-2 melanoma.
The subject of test [2] is EKVX NSCLC.
The subject of test [3] is SN12C renal.
Test [4] deals with UO-31 renal.
The subject of test [5] is TK-10 renal.
The test system of test [6] is ACHN renal.
For test [7], the system named is CAKI-1 renal.
Test [8] relates to A498 renal.
The test system of test [9] is CCRF-CEM leukemia.
The subject of test [10] is MOLT-4 leukemia.

As for `C=CCn1c(SCC(=O)NCc2cc(C)c(O)c(C)c2)nc2ccc(Cl)cc2c1=O`, the growth in [1] was 101%; in test [2], 111%; in [3], 107%; in [4], 74.6%; in test [5], 113%; in [6] it was 98.9%. For the same compound, the growth is 112% in test [7], 106% in test [8], 86.3% in test [9] and 81.6% in test [10].

For `Cc1nc2ncnc(Cl)c2[nH]1`, the growth is 104% in test [1]; 103% in [2]; 99.7% in [3]; 88.3% in test [4]; 94.4% in test [5]; 109% in test [6]. The growth in [7] was 94.7%; in [8], 97.3%; in [9], 87.7%; in test [10], 94.7%.

For `O=C(/C=C/c1cccs1)c1ccc(Cl)nc1`, the growth is 98% in [1]; 102% in test [2]; 103% in test [3]; 93.5% in [4]; 84.2% in [5]; 106% in [6]. For the same compound, the growth is 94% in [7], 85.6% in test [8], 91.4% in test [9] and 99.6% in [10].

As to `COc1ccc(CC(C#N)c2cc3ccccc3[nH]2)cc1` (stereo not given), the growth in [1] was 113%; in [2], 95.9%; in [3], 92.7%; in [4], 61.5%; in test [5], 118%; in [6], 93.9%. In addition, the growth in [7] was 72.6%; in test [8], 84.2%; in test [9], -27.2% (active); in [10], 98.1%.

In the case of `O=C(CSc1nnc2n1S(=O)(=O)c1ccccc1N2c1ccccc1)Nc1nc2ccc(F)cc2s1`, the growth in test [1] was 56.8%; in test [2], 103%; in test [3] it was 118%; in test [4], -15.4% (active); in test [5], 125%; in [6], 91.3%. Besides, the growth in [7] is 85.3%; in test [8], 122%; in [9], 127%; in test [10], 86.8%.

For `N#C/C(=C/c1ccc([N+](=O)[O-])cc1)n1nnc2cc(F)c(F)cc21`, the growth is 75.6% in [1]; 103% in test [2]; 61.1% in test [3]; 64.7% in [4]; 24.5% in [5]; 36.2% in [6]. Besides, the growth in test [7] was 71.2%; in test [8], 75.3%; in [9] it was 15.1%; in [10] it was 38.6%.

Turning to `CC(C)(C)n1cc(-c2ccnc(NCCNS(=O)(=O)c3cccc(F)c3)c2)c(-c2ccccc2)n1`, the growth in test [1] was 105%; in [2] it was 70.6%; in test [3], 90.1%; in test [4], 67%; in test [5], 105%; in test [6], 99.5%. Also, the growth was 90.4% in [7], 27.1% in [8], 93.8% in test [9] and 74.4% in test [10].

With `Nc1nc(=S)c2ncn(C3OC(COP(=O)(O)O)C(O)C3O)c2[nH]1` (stereo not given), the growth in [1] was 14.9%; in test [2], 31.8%; in test [3], 29.8%; in test [4], 25.1%; in test [5] it was 8.92% (active); in test [6] it was 20%. For the same compound, the growth in test [7] was 16.8%; in test [8] it was 37.8%; in test [9] it was 15.5%; in [10], 12.7%.

`O=C1N[C@@H]2NC(=[N+]3CCOCC3)N[C@@H]2N1`: the growth in test [1] is 118%; in [2] it was 102%; in test [3] it was 97.8%; in [4], 87.3%; in test [5], 103%; in [6], 104%. The growth in test [7] was 91.5%; in test [8], 98.3%; in test [9], 108%; in test [10], 103%.

With `Cc1cc2c([nH]1)CSc1cc(S(=O)(=O)c3ccccc3)c(=O)[nH]c1-2`, the growth in test [1] is 30.5% [100 µM]; in test [2], 21.1% [100 µM]; in test [3], 23.8% [100 µM]; in test [4], 35.4% [100 µM]; in test [5], 26.5% [100 µM]; in [6], 23.5% [100 µM]. Besides, the growth in [7] was 6.96% [100 µM] (active); in test [8], 51.7% [100 µM]; in test [9] it was 19.3% [100 µM]; in test [10], 32.7% [100 µM].

As for `CN(C)c1ccc(/C=C/C(=O)c2ccc(-n3cc(CN4CCN(c5cc6c(cc5F)c(=O)c(C(=O)O)cn6C5CC5)CC4)nn3)cc2)cc1`, the growth is 89% in [1]; 87.6% in [2]; 8.77% (active) in test [3]; 62.8% in test [4]; 85.1% in test [5]; 88.5% in test [6]. Also, the growth is 36.9% in [7], 61.1% in test [8], 20% in test [9] and 31.8% in test [10].

With `CCN(c1ccc(Cl)cc1)c1nc(-c2ccc([N+](=O)[O-])cc2)cs1`, the growth in [1] is 101%; in test [2] it was 79.5%; in test [3] it was 98.5%; in [4], 71.9%; in [5], 115%; in test [6], 95.9%. For the same compound, the growth in [7] is 79.6%; in [8], 63.8%; in test [9], 101%; in [10], 96.9%.

As to `OCCOCCN(Cc1ccccn1)Cc1cc(I)cc(I)c1O`, the growth in test [1] was 87.1%; in [2] it was 87.7%; in [3], 89.8%; in test [4], 42.9%; in [5], 58.9%; in [6] it was 41.2%. The growth is 23.7% in test [7], 89.9% in [8], 81.9% in test [9] and 86.2% in [10].
